PubChem BioAssay (EPA / NIEHS)
“And” between values parts separate entries of the source, which are not always exact repeats. Equal values may be shown once. More than one record can exist for a structure, and the calls need not agree. The source made the active and inactive calls. How the source made its calls: active means hit-call score of the fitted dose curve at least 0.9, where 1 is the maximum; inactive means score below 0.9.

Columns and labels:
[1] = ATG_GLI_CIS: Attagene CIS-FACTORIAL HepG2 Assay for human Zinc Finger Protein GLI1 (AID 2282945); details: HepG2, Attagene cis-factorial reporter mRNA, GLI element; actives raise or lower the signal
How it was run: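 Bidirectional curve fits relative to DMSO, using reporter mRNA levels from RT-PCR plus capillary electrophoresis. Cells were HepG2 transiently carrying cis-regulated reporter constructs, harvested 24 h after dosing.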

[2] = molecular target: Bile acid receptor (Homo sapiens) (UniProt Q96RI1); assay: ATG_IR1_CIS: Attagene CIS-FACTORIAL HepG2 Assay for human Nuclear Receptor Subfamily 1 Group H Member 4 (NR1H4), IR1 submotif (AID 2282946); details: IR1 reporter transcription, actives raise or lower the signal
Sequence of Bile acid receptor (Homo sapiens) (Q96RI1 whole entry, looked up): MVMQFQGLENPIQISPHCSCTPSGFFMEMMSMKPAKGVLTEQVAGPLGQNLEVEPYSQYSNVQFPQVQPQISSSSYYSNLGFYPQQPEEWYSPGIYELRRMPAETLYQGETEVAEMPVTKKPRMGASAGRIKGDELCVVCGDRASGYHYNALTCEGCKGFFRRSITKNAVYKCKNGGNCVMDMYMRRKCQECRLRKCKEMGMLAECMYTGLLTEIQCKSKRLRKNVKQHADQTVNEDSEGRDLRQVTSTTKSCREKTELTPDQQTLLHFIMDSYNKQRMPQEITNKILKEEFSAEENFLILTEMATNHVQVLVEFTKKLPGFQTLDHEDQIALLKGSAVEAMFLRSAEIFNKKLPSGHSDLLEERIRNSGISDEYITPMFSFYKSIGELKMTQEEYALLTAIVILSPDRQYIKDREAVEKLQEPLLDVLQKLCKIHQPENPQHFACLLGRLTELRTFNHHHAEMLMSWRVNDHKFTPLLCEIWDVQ
How it was run: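 HepG2 cells transiently transfected with multiplexed cis-element reporter units read endogenous transcription factor activity. After 24 h compound exposure, reporter mRNA was quantified by RT-PCR, fluorescent labelling, HpaI digestion and capillary electrophoresis; bidirectional fitting versus DMSO baseline.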

[3] = ATG_GRE_CIS: Attagene CIS-FACTORIAL HepG2 Assay for human Glucocorticoid Response Elements (GRE) (AID 2282947); details: HepG2 GRE cis-reporter, Attagene multiplex mRNA; actives raise or lower the signal
How it was run: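 Reporter transcripts read by RT-PCR with capillary electrophoresis fluorescence after a 24 h chemical exposure of HepG2 cells transiently transfected with multiple cis-element reporter units. Gain or loss fitted against DMSO.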

[4] = ATG_ISRE_CIS: Attagene CIS-FACTORIAL HepG2 Assay for human Interferon Regulatory Factor 1 (IRF1) binding to an Interferon-Stimulated Response Element (ISRE) (AID 2282948); details: HepG2 ISRE cis-reporter (Attagene), mRNA transcription readout; actives raise or lower the signal
How it was run: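 Signal reflects induction or loss of ISRE-linked reporter mRNA in transiently transfected HepG2 cells after a 24 h treatment, detected by fluorescent RT-PCR fragments on capillary electrophoresis and normalised to DMSO.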

[5] = ATG_M_32_CIS: Attagene CIS-FACTORIAL HepG2 Assay for M32 Transcription Factor (Internal Marker) (AID 2282949); details: HepG2 Attagene cis-factorial M32 reporter, mRNA; actives raise or lower the signal;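 further: background control marker of the multiplexed CIS panel rather than a real target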
How it was run: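 HepG2 transfectants (cis-regulated reporter transcription units) dosed 24 h. Reporter mRNA by RT-PCR plus CE, analysed as gain or loss relative to DMSO.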

[6] = ATG_M_06_CIS: Attagene CIS-FACTORIAL HepG2 Assay for M06 Transcription Factor (Internal Marker) (AID 2282950); details: HepG2 Attagene CIS-FACTORIAL M06 internal marker reporter; actives raise or lower the signal
How it was run: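 Cells (HepG2, transiently carrying cis-driven reporter units) receive chemical for 24 h before RNA isolation. Reporter cDNA is PCR-amplified, FAM-labelled by primer extension, HpaI-digested and sized on a capillary analyser.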

[7] = molecular target: Hypoxia-inducible factor 1-alpha (Homo sapiens) (UniProt Q16665); assay: ATG_HIF1a_CIS: Attagene CIS-FACTORIAL HepG2 Assay for human Hypoxia Inducible Factor 1 (HIF1A) (AID 2282951); details: HepG2 Attagene cis-factorial HIF1a reporter transcription; actives raise or lower the signal
Sequence of Hypoxia-inducible factor 1-alpha (Homo sapiens) (Q16665 whole entry, looked up): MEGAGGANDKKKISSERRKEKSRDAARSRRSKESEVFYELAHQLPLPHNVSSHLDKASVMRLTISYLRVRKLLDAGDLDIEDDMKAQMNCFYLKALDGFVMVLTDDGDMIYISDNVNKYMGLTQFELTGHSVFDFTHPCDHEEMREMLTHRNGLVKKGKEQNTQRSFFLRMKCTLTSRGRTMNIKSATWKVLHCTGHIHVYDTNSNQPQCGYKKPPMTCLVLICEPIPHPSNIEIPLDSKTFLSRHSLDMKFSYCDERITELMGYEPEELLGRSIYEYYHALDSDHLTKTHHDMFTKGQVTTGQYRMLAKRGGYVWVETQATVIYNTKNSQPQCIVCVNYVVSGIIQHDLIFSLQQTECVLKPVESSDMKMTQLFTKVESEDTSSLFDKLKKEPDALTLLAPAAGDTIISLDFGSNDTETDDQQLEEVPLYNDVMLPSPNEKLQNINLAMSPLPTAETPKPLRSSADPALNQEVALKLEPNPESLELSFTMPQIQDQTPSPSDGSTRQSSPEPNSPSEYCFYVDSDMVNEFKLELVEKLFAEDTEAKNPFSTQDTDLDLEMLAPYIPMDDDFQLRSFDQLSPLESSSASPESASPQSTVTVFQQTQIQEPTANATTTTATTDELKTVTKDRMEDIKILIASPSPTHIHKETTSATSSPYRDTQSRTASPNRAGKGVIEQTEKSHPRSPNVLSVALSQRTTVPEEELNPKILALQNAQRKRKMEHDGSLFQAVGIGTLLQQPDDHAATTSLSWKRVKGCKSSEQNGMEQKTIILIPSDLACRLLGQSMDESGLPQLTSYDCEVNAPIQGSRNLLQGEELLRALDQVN
How it was run: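 Endogenous-TF cis reporter readout, human HepG2 cells, 24 h incubation; mRNA detected via RT-PCR and capillary electrophoresis fluorescence; DMSO-normalised bidirectional fitting.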

[8] = molecular target: Heat shock factor protein 1 (Homo sapiens) (UniProt Q00613); assay: ATG_HSE_CIS: Attagene CIS-FACTORIAL HepG2 Assay for human Heat Shock Transcription Factor 1 (HSE) (AID 2282953); details: HepG2 HSE cis-reporter, Attagene RNA transcription; actives raise or lower the signal
Sequence of Heat shock factor protein 1 (Homo sapiens) (Q00613 whole entry, looked up): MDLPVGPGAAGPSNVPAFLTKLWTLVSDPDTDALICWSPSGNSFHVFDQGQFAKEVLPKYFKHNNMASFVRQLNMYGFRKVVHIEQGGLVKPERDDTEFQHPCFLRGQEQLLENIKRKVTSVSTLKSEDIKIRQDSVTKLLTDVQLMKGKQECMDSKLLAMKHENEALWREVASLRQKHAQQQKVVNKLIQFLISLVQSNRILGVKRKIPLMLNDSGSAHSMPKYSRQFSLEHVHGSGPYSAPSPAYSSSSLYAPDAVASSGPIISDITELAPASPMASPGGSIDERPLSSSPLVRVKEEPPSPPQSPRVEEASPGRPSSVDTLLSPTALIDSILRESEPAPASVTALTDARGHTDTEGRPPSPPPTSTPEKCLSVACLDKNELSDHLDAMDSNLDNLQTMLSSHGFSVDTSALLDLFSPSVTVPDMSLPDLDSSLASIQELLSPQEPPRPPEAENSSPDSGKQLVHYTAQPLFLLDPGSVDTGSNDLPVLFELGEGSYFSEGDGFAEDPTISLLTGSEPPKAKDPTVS
How it was run: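 Liver-derived HepG2 cells carry transiently introduced multiple reporter units governed by cis promoters. Reporter RNA measured 24 h post-dose through reverse transcription, PCR amplification, fluorescent labelling and capillary electrophoresis, normalised to DMSO.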

[9] = ATG_MRE_CIS: Attagene CIS-FACTORIAL HepG2 Assay for human Metal Responsive Element (MRE) (AID 2282954); details: HepG2 MRE cis-reporter transcription, Attagene multiplex; actives raise or lower the signal
How it was run: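 Endogenous MRE-dependent transcription read as reporter mRNA in transiently transfected human HepG2 cells at 24 h. RNA reverse-transcribed, PCR-amplified, labelled and resolved by capillary electrophoresis; gain or loss relative to DMSO.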

[10] = molecular target: Paired box protein Pax-6 (Homo sapiens) (UniProt P26367); assay: ATG_Pax6_CIS: Attagene CIS-FACTORIAL HepG2 Assay for human Paired Box 6 (PAX6) (AID 2282956); details: HepG2 CIS-FACTORIAL PAX6 reporter transcription, RNA readout; actives raise or lower the signal
Sequence of Paired box protein Pax-6 (Homo sapiens) (P26367 whole entry, looked up): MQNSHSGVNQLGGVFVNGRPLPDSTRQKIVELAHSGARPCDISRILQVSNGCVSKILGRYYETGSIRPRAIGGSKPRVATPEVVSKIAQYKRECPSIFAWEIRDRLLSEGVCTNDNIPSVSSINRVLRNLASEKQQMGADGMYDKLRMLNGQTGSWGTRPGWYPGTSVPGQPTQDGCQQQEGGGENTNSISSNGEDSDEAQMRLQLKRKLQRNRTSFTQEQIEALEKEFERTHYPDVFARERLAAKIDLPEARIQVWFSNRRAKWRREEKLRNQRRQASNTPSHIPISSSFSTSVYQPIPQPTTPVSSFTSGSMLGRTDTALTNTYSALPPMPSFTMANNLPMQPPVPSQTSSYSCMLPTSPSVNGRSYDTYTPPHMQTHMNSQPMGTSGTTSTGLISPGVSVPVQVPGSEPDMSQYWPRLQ
How it was run: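 Values derive from bidirectional curve fitting of reporter mRNA signal relative to DMSO. HepG2 cells bearing transfected cis-regulated MRTUs were exposed for 24 h; transcripts were read by RT-PCR and capillary electrophoresis.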

[11] = ATG_PXRE_CIS: Attagene CIS-FACTORIAL HepG2 Assay for human Pregnane X Receptor Element (PXRE) (AID 2282957); details: HepG2 Attagene CIS-FACTORIAL PXRE reporter, mRNA; actives raise or lower the signal
How it was run: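 Endogenous transcription factor activity in HepG2 was gauged through induction of reporter mRNA driven by a cis-regulating promoter element, sampled 24 h post-treatment. Activity was fitted in both directions against DMSO negative control.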

[12] = ATG_PPRE_CIS: Attagene CIS-FACTORIAL HepG2 Assay for human Peroxisome Proliferator-activated Response Element (PPRE) (AID 2282958); details: HepG2 PPRE cis-element reporter, Attagene transcription factor profiling; actives raise or lower the signal
How it was run: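 After human HepG2 hepatoma cells were transiently transfected with cis-promoter reporter constructs, they were exposed to test chemicals for 24 hours. Reporter RNA was then reverse-transcribed, PCR-amplified, FAM-labeled, HpaI-digested and quantified by capillary electrophoresis.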

[13] = ATG_RORE_CIS: Attagene CIS-FACTORIAL HepG2 Assay for human RAR-related Orphan Receptor Element (RORE) (AID 2282959); details: HepG2 Attagene cis-factorial RORE reporter, mRNA; actives raise or lower the signal
How it was run: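 Measured here: transcript induction of a cis-regulated reporter in HepG2 cells transiently transfected via FuGene 6. After 24 h, RNA was processed by RT-PCR and fluorescent capillary electrophoresis; DMSO defined baseline activity.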

[14] = ATG_Sox_CIS: Attagene CIS-FACTORIAL HepG2 Assay for human SRY-box transcription factor (SOX) (AID 2282960); details: HepG2 Attagene cis-factorial SOX reporter, mRNA; actives raise or lower the signal
How it was run: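 Using transiently transfected HepG2 cells, reporter transcription driven by cis elements was assessed 24 h after dosing. Signal was fluorescence of capillary-separated RT-PCR products, with DMSO defining baseline activity.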

[15] = molecular target: Transcription factor Sp1 (Homo sapiens) (UniProt P08047); assay: ATG_Sp1_CIS: Attagene CIS-FACTORIAL HepG2 Assay for human Specificity Protein 1 (Sp1) (AID 2282961); details: HepG2 Sp1 cis-reporter transcription, actives raise or lower the signal
Sequence of Transcription factor Sp1 (Homo sapiens) (P08047 whole entry, looked up): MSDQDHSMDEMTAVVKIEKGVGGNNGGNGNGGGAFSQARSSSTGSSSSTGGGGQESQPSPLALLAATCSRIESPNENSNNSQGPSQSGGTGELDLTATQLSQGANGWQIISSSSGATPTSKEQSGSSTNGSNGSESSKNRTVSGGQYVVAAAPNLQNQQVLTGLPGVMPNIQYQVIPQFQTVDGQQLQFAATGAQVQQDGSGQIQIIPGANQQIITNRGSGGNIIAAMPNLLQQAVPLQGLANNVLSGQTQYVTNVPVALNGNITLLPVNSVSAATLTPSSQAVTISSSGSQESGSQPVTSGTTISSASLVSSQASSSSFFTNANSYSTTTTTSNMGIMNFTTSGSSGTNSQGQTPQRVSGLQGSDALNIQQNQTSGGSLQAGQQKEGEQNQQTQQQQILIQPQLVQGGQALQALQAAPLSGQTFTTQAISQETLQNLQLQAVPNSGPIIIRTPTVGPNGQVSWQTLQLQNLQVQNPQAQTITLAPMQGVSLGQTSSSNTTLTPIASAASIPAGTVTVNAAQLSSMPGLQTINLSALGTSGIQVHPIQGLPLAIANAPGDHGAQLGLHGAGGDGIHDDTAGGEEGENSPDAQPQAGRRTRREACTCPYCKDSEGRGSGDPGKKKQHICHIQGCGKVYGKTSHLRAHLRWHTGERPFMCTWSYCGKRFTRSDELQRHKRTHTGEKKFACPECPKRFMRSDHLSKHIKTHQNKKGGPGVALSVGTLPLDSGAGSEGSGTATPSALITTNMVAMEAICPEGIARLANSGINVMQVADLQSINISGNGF
How it was run: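 After transient transfection of HepG2 cells with cis-promoter reporter units and 24 h chemical treatment, reporter transcripts were quantified by RT-PCR and capillary electrophoresis fluorescence. Gain- and loss-of-signal fitted against DMSO.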

[16] = ATG_SREBP_CIS: Attagene CIS-FACTORIAL HepG2 Assay for human Sterol Regulatory Element Binding (SREBP) (AID 2282962); details: HepG2 Attagene cis-factorial SREBP reporter, mRNA; actives raise or lower the signal
How it was run: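 Values derive from bidirectional curve fitting with DMSO as baseline. The underlying measurement is reporter mRNA from cis-element-regulated units in transiently transfected HepG2, quantified by RT-PCR and capillary electrophoresis after 24 h exposure.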

[17] = molecular target: Signal transducer and activator of transcription 3 (Homo sapiens) (UniProt P40763); assay: ATG_STAT3_CIS: Attagene CIS-FACTORIAL HepG2 Assay for human Signal Transducer and Activator of Transcription 3 (STAT3) (AID 2282963); details: HepG2, Attagene cis-factorial STAT3 reporter transcription; actives raise or lower the signal
Sequence of Signal transducer and activator of transcription 3 (Homo sapiens) (P40763 whole entry, looked up): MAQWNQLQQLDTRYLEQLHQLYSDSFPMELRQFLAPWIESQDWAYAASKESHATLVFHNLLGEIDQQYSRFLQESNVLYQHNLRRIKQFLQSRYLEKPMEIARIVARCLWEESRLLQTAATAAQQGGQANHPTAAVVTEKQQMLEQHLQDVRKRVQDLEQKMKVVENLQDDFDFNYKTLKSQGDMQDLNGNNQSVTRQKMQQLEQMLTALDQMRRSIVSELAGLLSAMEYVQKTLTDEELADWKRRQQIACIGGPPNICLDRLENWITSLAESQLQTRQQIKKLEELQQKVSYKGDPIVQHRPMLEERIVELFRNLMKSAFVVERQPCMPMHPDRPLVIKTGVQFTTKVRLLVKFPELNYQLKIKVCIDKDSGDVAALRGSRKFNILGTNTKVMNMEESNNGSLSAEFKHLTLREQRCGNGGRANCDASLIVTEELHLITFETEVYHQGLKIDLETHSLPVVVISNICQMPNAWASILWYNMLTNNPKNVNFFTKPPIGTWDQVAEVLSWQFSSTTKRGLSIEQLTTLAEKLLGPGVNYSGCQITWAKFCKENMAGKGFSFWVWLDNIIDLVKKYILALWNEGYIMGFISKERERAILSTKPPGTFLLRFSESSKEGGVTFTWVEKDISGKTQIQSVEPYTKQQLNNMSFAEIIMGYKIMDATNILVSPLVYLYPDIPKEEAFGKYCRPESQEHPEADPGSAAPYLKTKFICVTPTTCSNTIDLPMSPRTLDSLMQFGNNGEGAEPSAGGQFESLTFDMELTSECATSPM
How it was run: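 Readout is reporter transcript quantified by RT-PCR and capillary electrophoresis, with 6-FAM primer extension and HpaI digestion. Total RNA is taken 24 h after dosing transiently transfected HepG2 carrying cis-regulated reporter units. Bidirectional fit against DMSO.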

[18] = ATG_TA_CIS: Attagene CIS-FACTORIAL HepG2 Assay for human TA Basal Promoter (AID 2282964); details: HepG2 Attagene CIS-factorial TA basal promoter reporter; actives raise or lower the signal
How it was run: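 Background internal-marker endpoint from a 52-component HepG2 cis-reporter panel. Cells treated 24 h; reporter transcripts quantified via RT-PCR and CE fluorescence against DMSO baseline.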

[19] = molecular target: Hepatocyte nuclear factor 6 (Homo sapiens) (UniProt Q9UBC0); assay: ATG_HNF6_CIS: Attagene CIS-FACTORIAL HepG2 Assay for human Hepatocyte Nuclear Factor 6 (HNF6) (AID 2282952); details: HepG2 Attagene cis-factorial HNF6 reporter transcription; actives raise or lower the signal
Sequence of Hepatocyte nuclear factor 6 (Homo sapiens) (Q9UBC0 whole entry, looked up): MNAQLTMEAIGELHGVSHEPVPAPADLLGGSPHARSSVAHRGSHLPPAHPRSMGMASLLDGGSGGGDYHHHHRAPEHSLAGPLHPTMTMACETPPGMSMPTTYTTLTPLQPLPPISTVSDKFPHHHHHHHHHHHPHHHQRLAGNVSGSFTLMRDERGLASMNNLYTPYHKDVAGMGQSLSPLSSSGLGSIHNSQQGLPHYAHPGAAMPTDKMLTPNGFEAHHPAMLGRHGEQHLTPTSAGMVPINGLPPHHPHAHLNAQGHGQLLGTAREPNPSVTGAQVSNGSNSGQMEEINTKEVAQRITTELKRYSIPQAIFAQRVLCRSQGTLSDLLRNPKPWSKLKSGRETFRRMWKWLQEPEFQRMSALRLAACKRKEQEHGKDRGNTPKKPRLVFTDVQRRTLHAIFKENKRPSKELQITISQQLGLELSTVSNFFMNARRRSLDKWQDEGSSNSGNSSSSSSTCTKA
How it was run: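 Endogenous transcription factor activity in human HepG2 liver cells was captured through cis-regulated reporter constructs. After 24 h treatment, reporter mRNA was measured by RT-PCR with capillary electrophoresis, and activity was fitted in both directions relative to DMSO.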

[20] = ATG_PBREM_CIS: Attagene CIS-FACTORIAL HepG2 Assay for human Phenobarbital-responsive Enhancer Module (PBREM) (AID 2282955); details: HepG2 PBREM cis-reporter, Attagene multiplexed transcription; actives raise or lower the signal
How it was run: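 Readout: reporter mRNA, fluorescent RT-PCR fragments separated by capillary electrophoresis. System: HepG2 transiently transfected with cis-regulated reporter units. Exposure: 24 h. Analysis: bidirectional, DMSO baseline.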

Measured: AC50

CC(=O)CCc1ccc2c(c1)OCO2
active: [11] 27.9 µM
not listed: [19] | [20]
inactive: all other assays above

CC(O)C#N (centres undefined)
not listed: [19] | [20]
inactive: all other assays above

ClC(Cl)c1ccccc1
not listed: [2] | [20]
inactive: all other assays above

CCCCOCC1CO1 (centres undefined)
not listed: [19] | [20]
inactive: all other assays above

CCOC(=O)c1ccccc1C(=O)OCC
not listed: [2] | [20]
inactive: all other assays above

O=C(CBr)OCc1ccccc1
not listed: [19] | [20]
inactive: all other assays above

CSC(C)(C)C=NO
not listed: [2] | [19] | [20]
inactive: all other assays above

CC1=C(C(=O)Nc2ccccc2)S(=O)(=O)CCO1
active: [2] 58.6 µM | [4] 30.2 µM | [7] 27.2 µM | [9] 9.73 µM | [10] 19.9 µM | [11] 5.02 µM
not listed: [19] | [20]
inactive: all other assays above

c1ccc2c(c1)Nc1ccccc1S2
active: [11] 17.1 µM
not listed: [2] | [3]
inactive: all other assays above

CCCCN(CCCC)SN(C)C(=O)Oc1cccc2c1OC(C)(C)C2
active: [11] 8.93 µM
not listed: [2] | [19] | [20]
inactive: all other assays above

O=C(O)C(F)(F)C(F)(F)C(=O)O
not listed: [19] | [20]
inactive: all other assays above

CCOS(=O)(=O)OCC
not listed: [2] | [8]
inactive: all other assays above

Cc1cccc(N)c1
not listed: [2] | [3] | [19] | [20]
inactive: all other assays above

ClC(Cl)(Cl)c1ccccc1
active: [11] 62.9 µM
not listed: [12] | [19]
inactive: all other assays above

c1ccc(OP(Oc2ccccc2)Oc2ccccc2)cc1
active: [11] 39.7 µM
not listed: [2] | [12]
inactive: all other assays above

CCCCOCCOP(=O)(OCCOCCCC)OCCOCCCC
inactive: [1] | [3] | [4] | [5] | [6] | [7] | [8] | [9] | [10] | [12] | [13] | [14] | [15] | [16] | [17] | [18]
active: [4] 24.7 µM | [11] 1.04 µM and 62.9 µM
